Results from PubChem BioAssay (NCATS).
Records with an inconclusive call do not appear. More than one record can exist for a structure, and the calls need not agree. Active and inactive are the calls of the source. Unless noted, the call rests on the fitted dose curve; in most records, active means well fitted curve in the direction sought with a large enough effect; inconclusive means small, poorly fitted or top-dose-only effect, or another doubt; inactive means no such curve, though single readings can be large; an effect the other way counts as inactive or inconclusive.

Key:
[1] = Cytometric Cell-Based qHTS for Inhibitors of the mTORC1 Signaling Pathway in MEF (Tsc2-/-, p53-/-) Cells (AID 2660);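 further: Tsc2 and p53 null MEFs carrying empty vector with compound for 24 h; percent of cells above a phospho-rpS6 to PI ratio cutoff in each well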
Outline: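 Percent of cells positive for normalized phospho-S6 staining is reported, with the cutoff set from rapamycin (7.5 nM) versus DMSO wells. Tsc2-/-, p53-/- MEFs received compound for 24 hrs.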

[2] = High Content Imaging Cell-Based qHTS for Inhibitors of the mTORC1 Signaling Pathway in MEF (Tsc2-/-, p53-/-) Cells (AID 2666); settings: at 38.3 µM (top of the series);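 further: percent of cells scored positive for phospho-rpS6 Ser235/236 immunostaining by imaging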
Outline: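 Tsc2-/-, p53-/- MEFs (empty-vector stable) grown in DMEM + 10% FBS were exposed to compounds for 24 hrs at 37 degree Celsius, fixed, and stained with Alexa-488 anti-phospho-rpS6 Ser235/236 plus Hoechst. Imaging gave the percentage of positive cells per well.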

[3] = High Content Imaging Cell-Based qHTS for Inhibitors of the mTORC1 Signaling Pathway in MEF Cells (AID 2667);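 further: Tsc2-/- p53-/- MEFs stably re-expressing wild-type Tsc2 exposed 24 h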
Outline: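 Tsc2-/-, p53-/- MEFs stably re-expressing WT Tsc2, grown in DMEM + 10% FBS, were treated with compounds for 24 hrs at 37 degree Celsius, fixed, and stained with Alexa-488 phospho-rpS6 Ser235/236 antibody plus Hoechst; results given as % positive cells.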

[4] = Cytometry Cell-Based qHTS for Inhibitors of the mTORC1 Signaling Pathway in MEF cells (AID 2668);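 further: Tsc2-/- p53-/- mouse embryonic fibroblasts stably re-expressing wild-type Tsc2; percent cells positive for phospho-rpS6 Ser235/236 relative to propidium iodide stain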
Outline: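 Pathway inhibition in WT Tsc2-rescued Tsc2-/-, p53-/- MEFs is measured as the Alexa-488 phospho-rpS6 to propidium iodide intensity ratio after 24 hrs of compound at 37 degree Celsius. PI-stained cell number gives viability.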

[5] = biological target: Ubiquitin carboxyl-terminal hydrolase 2 (Homo sapiens) (UniProt O75604); assay: qHTS Validation Assay for Inhibitors of Ubiquitin-specific Protease USP2a Using CHOP2 as the Reporter (AID 463106)
Outline: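 Readout was coupled fluorescence (Ex 485/Em 531 nm), read 60 min after adding 25 nM final Ub-CHOP2 and 25 nM reporter substrate. Beforehand, 10 nM final USP2 core had 30 min at RT with compound in pH 8.0 buffer. Curves were fitted after normalization to NEM and flagged for artifacts using time-zero reads.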

[6] = biological target: DNA polymerase III PolC-type (Bacillus subtilis (strain 168)) (UniProt P13267); assay: qHTS Validation Assay for the Inhibitors of DNA Replication in Gram-Positive Bacteria (AID 485295);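 further: reconstituted holoenzyme with PolC plus beta clamp SSB and primase; PicoGreen fluorescence of double-stranded DNA made on primed circular M13 template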
Sequence of DNA polymerase III PolC-type (Bacillus subtilis (strain 168)) (P13267 whole entry, looked up): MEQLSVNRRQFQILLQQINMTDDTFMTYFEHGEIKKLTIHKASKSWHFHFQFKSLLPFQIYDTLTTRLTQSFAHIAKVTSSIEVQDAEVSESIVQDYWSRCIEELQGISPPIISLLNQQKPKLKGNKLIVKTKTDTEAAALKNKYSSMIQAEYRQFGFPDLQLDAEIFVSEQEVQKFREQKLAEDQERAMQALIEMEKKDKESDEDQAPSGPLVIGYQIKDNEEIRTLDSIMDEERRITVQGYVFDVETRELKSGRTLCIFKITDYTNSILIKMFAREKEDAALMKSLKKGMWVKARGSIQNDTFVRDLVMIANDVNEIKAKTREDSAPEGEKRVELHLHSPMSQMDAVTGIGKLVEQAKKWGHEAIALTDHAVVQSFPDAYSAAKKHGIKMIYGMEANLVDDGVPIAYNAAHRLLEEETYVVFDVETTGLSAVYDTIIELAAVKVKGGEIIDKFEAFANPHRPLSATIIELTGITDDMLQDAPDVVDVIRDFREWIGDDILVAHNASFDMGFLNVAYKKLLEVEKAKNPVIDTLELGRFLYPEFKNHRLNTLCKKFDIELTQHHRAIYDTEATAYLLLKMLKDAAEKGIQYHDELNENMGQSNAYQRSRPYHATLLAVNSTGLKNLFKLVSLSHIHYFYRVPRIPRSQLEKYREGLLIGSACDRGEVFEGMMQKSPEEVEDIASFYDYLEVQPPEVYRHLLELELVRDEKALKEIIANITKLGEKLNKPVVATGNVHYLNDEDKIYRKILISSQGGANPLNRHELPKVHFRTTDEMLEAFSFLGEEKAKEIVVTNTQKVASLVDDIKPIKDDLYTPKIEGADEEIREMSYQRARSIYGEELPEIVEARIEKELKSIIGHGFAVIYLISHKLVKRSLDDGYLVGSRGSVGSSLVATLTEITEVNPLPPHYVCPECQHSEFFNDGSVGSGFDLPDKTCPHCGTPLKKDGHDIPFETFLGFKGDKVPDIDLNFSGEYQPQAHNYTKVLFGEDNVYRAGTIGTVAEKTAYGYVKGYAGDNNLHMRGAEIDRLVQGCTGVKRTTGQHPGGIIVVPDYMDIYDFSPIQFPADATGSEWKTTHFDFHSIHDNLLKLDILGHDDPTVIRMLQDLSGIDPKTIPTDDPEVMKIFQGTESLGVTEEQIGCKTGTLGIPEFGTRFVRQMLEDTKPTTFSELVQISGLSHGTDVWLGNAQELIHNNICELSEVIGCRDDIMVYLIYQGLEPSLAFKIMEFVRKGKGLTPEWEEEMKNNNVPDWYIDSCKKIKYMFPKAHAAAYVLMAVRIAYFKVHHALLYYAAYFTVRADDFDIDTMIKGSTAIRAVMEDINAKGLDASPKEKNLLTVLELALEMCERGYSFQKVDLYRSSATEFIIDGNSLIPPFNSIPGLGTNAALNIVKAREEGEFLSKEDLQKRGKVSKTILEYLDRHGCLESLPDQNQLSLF
Outline: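 Primed replication of single-stranded M13Gori by a four-protein B. subtilis holoenzyme is measured at room temperature. Double-stranded product is quantified by PicoGreen fluorescence after an EDTA stop; inhibition is scaled between DMSO and EDTA controls.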

[7] = biological target: Beta-2 adrenergic receptor (Homo sapiens) (UniProt P07550); assay: qHTS validation assay of beta-arrestin-biased ligands of beta2-adrenergic receptor (AID 485366)
Sequence of Beta-2 adrenergic receptor (Homo sapiens) (P07550 whole entry, looked up): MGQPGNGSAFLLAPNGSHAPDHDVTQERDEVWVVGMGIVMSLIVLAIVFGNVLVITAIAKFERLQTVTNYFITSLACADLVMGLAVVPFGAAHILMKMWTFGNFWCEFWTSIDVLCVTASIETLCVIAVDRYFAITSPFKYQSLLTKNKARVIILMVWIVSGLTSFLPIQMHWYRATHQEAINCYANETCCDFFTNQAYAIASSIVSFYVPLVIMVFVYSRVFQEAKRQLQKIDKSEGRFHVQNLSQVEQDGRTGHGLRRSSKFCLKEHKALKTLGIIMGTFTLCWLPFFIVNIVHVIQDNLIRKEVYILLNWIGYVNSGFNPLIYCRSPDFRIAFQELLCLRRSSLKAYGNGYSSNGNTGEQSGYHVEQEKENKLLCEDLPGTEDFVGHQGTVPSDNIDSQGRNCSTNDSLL
Outline: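 Screening used a titration range of up to 46 microM in a beta-arrestin recruitment Tango luciferase assay. Cells in 1% FBS medium were treated 18 hr at 37 degrees C, and luminescence was normalized to %Activity.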

[8] = biological target: Thioredoxin reductase 1, cytoplasmic (Rattus norvegicus) (UniProt O89049); assay: qHTS Assay for Substrates of Mammalian Selenoprotein Thioredoxin Reductase 1 (TrxR1) (AID 488772);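 further: a drop in NADPH fluorescence below the no-compound background marks a TrxR1 substrate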
Outline: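 In this dual-purpose format, potential substrates are identified from the first fluorescence read after selenite addition, not from the 8-minute delta. Rat enzyme is preincubated with NADPH and then with compound at ~22 deg C.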

[9] = biological target: Thioredoxin reductase 1, cytoplasmic (Rattus norvegicus) (UniProt O89049); assay: qHTS Assay for Inhibitors of Mammalian Selenoprotein Thioredoxin Reductase 1 (TrxR1) (AID 488773); settings: Potency: inhibition; further: nearly all actives have a fitted effect of over 40% in size; further: potency means the concentration at half of the fitted maximal effect
Outline: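 Inhibition is scored from the loss of NADPH fluorescence between first and last reads of an 8-min kinetic run. Selenite (400 uM) was the substrate, added after 15 min compound preincubation at room temperature.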

[10] = biological target: Flap endonuclease 1 (Homo sapiens) (UniProt P39748); assay: qHTS Validation Assay for the Inhibitors of Human Flap endonuclease 1 (FEN1) (AID 488816)
Sequence of Flap endonuclease 1 (Homo sapiens) (P39748 whole entry, looked up): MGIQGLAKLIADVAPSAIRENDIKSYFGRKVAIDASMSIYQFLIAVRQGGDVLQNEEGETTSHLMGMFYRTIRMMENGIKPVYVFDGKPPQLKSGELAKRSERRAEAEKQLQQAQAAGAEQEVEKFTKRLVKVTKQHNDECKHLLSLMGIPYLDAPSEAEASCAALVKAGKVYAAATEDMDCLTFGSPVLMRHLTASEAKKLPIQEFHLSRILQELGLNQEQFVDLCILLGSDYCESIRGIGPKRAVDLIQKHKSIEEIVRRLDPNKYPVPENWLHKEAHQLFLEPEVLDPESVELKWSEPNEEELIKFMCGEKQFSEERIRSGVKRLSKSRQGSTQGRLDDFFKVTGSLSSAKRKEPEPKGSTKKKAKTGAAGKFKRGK
Outline: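 qHTS format: compounds and 10 nM FEN1 incubated 15 min at room temperature before adding 50 nM substrate. Cleavage followed by reads at 0 and 15 min; normalized data fitted to a four-parameter Hill curve.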

[11] = biological target: M-phase phosphoprotein 8 (Homo sapiens) (UniProt Q99549); assay: qHTS Validation Assay for Inhibitors for MPP8 Chromodomain Interactions with Methylated Histone Tails (AID 488949); further: nearly all actives have a fitted effect of over 55% in size; further: potency means the concentration at half of the fitted maximal effect
Sequence of M-phase phosphoprotein 8 (Homo sapiens) (Q99549 whole entry, looked up): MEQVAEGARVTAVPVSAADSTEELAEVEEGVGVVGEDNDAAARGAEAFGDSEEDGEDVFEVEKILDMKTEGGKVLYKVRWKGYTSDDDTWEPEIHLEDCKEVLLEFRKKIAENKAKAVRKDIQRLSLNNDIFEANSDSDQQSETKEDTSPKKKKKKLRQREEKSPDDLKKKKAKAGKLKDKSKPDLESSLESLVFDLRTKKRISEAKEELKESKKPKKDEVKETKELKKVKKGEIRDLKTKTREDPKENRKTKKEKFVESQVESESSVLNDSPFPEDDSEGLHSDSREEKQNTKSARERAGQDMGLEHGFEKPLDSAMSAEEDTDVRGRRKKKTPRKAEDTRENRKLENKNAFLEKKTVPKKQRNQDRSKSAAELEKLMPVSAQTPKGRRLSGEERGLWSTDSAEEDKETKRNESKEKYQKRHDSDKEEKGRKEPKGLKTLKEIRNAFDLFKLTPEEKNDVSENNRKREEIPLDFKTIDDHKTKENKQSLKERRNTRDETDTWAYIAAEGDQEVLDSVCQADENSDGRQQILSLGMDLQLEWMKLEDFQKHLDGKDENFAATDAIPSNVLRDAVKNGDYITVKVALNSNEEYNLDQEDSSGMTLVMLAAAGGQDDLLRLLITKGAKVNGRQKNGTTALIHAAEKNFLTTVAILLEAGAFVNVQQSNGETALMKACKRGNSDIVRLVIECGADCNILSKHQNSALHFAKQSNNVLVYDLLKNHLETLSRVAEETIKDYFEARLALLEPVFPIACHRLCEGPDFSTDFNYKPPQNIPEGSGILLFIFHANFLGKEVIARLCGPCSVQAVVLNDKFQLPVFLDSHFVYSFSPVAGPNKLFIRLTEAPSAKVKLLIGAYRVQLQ
Outline: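 Disruption of the preformed MPP8–trimethyl-H3K9 peptide complex (both 50 nM, 30 min, RT) is measured after 30 min compound exposure, using AlphaScreen proximity beads; aurintricarboxylic acid titration serves as plate control.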

[12] = biological target: Methanococcus maripaludis chaperonin (MmCpn) (UniProt Q6LX38); assay: High-Throughput Screening for Modulators of Cytosolic Chaperonin Activity: MmCpn Primary Screen (AID 488978);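 further: 50 nM MmCpn enzyme hydrolysing 30 µM ATP at 37 °C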
Outline: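 Measures ATPase turnover of the M. maripaludis chaperonin (50 nM final) against 30 uM ATP over 10 min at 37C, with compound added 5 min beforehand at room temperature. ADP is quantified by HTRF immunodetection.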

[13] = Validation screen for small molecules that induce DNA re-replication in MCF 10A normal breast cells (AID 463097); further: nearly all actives have a fitted effect of over 60% in size; further: potency means the concentration at half of the fitted maximal effect
Outline: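 DNA re-replication was detected as a rise in nuclei with elevated Hoechst fluorescence after a 48 hr compound exposure of MCF 10A cells at 37 C.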

[14] = qHTS Validation Assay to Find Inhibitors of Chronic Active B-Cell Receptor Signaling (AID 485345; active means well fitted curve in the direction sought with a large enough effect in the main read-out, with a control signal flat, not every such curve was filed as active)
Outline: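 Read-out: ratio of filter-corrected green (IkappaBalpha fusion) to red (native) luciferase signal in doxycycline-induced TMD8 cells after 4 h at 37C. Titration spanned 46 uM–3 nM; Data were normalised to basal cells and 10 uM MG-132 wells.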

[15] = Quantitative high throughput screen for delayed death inhibitors of the malarial parasite plastid, 96 hour incubation (AID 488745); further: nearly all actives have a fitted effect of over 70% in size; further: potency means the concentration at half of the fitted maximal effect
Outline: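 Luciferase-expressing P. falciparum, infected RBCs 2% Hct/0.1% parasitemia (final); 96 h cpd exposure, 37 C, 5% CO2; RPMI 1640 + 0.5% Albumax, bicarbonate, gentamycin. Readout: luminescence loss = growth inhibition.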

[16] = Quantitative high throughput screen for delayed death inhibitors of the malarial parasite plastid, 48 hour incubation (AID 488752); further: nearly all actives have a fitted effect of over 65% in size; further: potency means the concentration at half of the fitted maximal effect
Outline: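 Luciferase-expressing P. falciparum in RBCs, 2% Hct, 0.1% parasitemia final; RPMI 1640 + 0.5% Albumax; 48 h, 37 C, 5% CO2; luminescence readout, signal drop = growth inhibition.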

[17] = biological target: Chromobox protein homolog 1 (Homo sapiens) (UniProt P83916); assay: qHTS Validation Assay for Inhibitors of HP1-beta Chromodomain Interactions with Methylated Histone Tails (AID 488953); further: nearly all actives have a fitted effect of over 50% in size; further: potency means the concentration at half of the fitted maximal effect
Sequence of Chromobox protein homolog 1 (Homo sapiens) (P83916 whole entry, looked up): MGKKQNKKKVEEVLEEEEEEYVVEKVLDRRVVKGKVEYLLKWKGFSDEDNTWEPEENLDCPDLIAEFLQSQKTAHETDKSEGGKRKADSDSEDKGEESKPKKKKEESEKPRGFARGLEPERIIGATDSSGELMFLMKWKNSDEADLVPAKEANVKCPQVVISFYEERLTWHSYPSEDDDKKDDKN
Outline: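 AlphaScreen proximity readout: streptavidin donor and Ni-chelate acceptor beads, 10 ug/mL final, 30 min dark, RT. Complex of 50 nM HP1-beta and 50 nM b-H3(1-18)K9me3 formed 30 min, then compound-treated 30 min; PBS pH 7.4/0.01% Tween-20.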

[18] = biological target: Transient receptor potential cation channel subfamily V member 1 (Homo sapiens) (UniProt Q8NER1); assay: HTS Assay for Compounds that Act as Enhancers of the Vanilloid Receptor 1 (AID 488979)
Outline: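 Calcium influx kinetics via Fluo-8 (480/520 nm) in TRPV1-expressing cells, 2000/well cultured overnight at 35.5C. Compound-alone read 3 min (agonist phase), followed by EC20 capsaicin challenge for 2 min (enhancer phase).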

[19] = biological target: Thyrotropin receptor (Homo sapiens) (UniProt P16473); assay: qHTS Assay for Antagonists of the Thyroid Stimulating Hormone Receptor (AID 488980)
Outline: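 Cells expressing human TSHR (HEK293) are dispensed in HBSS/HEPES containing 70 uM RO 20-1724, compound is added, then TSH at EC80 (4 nM final). Antibody in lysis buffer follows, 30 minutes at room temperature before HTRF detection.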

[20] = biological target: RecQ-like DNA helicase BLM (Homo sapiens) (UniProt P54132); assay: qHTS Validation Assay for Inhibitors of Bloom's syndrome helicase (BLM) (AID 2364)
Sequence of RecQ-like DNA helicase BLM (Homo sapiens) (P54132 whole entry, looked up): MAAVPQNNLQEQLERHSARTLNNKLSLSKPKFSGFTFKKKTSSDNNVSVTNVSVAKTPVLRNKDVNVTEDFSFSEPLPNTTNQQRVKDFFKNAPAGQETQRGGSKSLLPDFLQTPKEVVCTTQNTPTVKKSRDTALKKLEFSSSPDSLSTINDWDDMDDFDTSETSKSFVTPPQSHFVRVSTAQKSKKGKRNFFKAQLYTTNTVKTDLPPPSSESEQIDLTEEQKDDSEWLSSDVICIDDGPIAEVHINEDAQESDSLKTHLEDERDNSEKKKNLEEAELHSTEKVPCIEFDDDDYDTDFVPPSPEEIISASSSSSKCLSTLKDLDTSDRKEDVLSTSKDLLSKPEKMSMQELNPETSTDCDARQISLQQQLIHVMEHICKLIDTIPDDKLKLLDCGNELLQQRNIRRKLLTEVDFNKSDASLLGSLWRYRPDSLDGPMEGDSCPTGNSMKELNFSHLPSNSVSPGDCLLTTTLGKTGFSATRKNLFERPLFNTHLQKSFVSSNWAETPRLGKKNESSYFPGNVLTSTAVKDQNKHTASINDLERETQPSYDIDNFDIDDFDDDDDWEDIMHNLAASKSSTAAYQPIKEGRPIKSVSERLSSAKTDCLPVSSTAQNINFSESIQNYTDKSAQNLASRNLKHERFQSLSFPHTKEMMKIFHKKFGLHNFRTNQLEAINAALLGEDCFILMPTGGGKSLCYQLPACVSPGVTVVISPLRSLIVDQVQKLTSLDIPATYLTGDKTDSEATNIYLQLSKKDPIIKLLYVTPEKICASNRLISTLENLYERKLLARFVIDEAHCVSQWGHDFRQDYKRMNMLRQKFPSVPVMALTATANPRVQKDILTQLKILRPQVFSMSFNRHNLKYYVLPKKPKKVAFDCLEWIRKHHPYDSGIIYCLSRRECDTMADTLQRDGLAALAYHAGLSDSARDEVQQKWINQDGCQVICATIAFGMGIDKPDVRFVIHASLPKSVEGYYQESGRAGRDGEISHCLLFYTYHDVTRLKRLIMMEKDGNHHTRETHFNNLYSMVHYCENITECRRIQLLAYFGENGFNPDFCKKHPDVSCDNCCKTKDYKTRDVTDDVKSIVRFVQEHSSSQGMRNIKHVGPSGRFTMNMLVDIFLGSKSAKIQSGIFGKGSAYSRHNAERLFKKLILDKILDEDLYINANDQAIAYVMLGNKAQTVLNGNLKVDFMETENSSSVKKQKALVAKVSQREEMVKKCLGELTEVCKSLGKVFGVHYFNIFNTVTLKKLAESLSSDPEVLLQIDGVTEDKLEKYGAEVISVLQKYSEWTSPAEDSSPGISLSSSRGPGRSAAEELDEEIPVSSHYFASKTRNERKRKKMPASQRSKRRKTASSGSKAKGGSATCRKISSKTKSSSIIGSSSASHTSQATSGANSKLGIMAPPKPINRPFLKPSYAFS
Outline: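 Forked 20-bp duplex substrate (200 nM, TAMRA/BHQ-2) plus 2 mM ATP added after 15 min compound preincubation with 50 nM enzyme, pH 8.0, poly(dI-dC) 2.5 ug/ml. Strand separation followed by fluorescence (525/598 nm) over 2 h, normalized to enzyme-free and DMSO controls.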

Measured: Potency

O=C1NC(=O)/C(=C/c2ccc3c(c2)OC(F)(F)O3)S1
not listed: [13] | [14] | [15] | [16] | [17] | [18] | [19] | [20]
inactive: all other assays above

C[N+](C)(C)CCO
not listed: [20]
inactive: all other assays above

O=[N+]([O-])c1ccc(-c2nc(-c3ccc(F)cc3)c(-c3ccncc3)[nH]2)cc1
22.4 µM (active) and inactive: [11]
active: [13] 12.6 µM | [16] 10.4 µM | [17] 31.6 µM
not listed: [3] | [4] | [14] | [15] | [20]
inactive: all other assays above

NC(N)=NCCCCN=C(N)N
inactive: all assays above

N[C@@H](Cn1ccc(=O)c(O)c1)C(=O)O
not listed: [13] | [15] | [16] | [18] | [19] | [20]
inactive: all other assays above

CN(C)c1cc2c(Nc3ccc4c(cnn4Cc4ccccc4)c3)ncnc2cn1
active: [13] 3.16 µM | [15] 7.38 µM | [16] 4.65 µM
not listed: [4] | [10] | [14] | [17] | [20]
inactive: all other assays above

Brc1ccc([C@H]2CN3CCSC3=N2)cc1
active: [13] 7.08 µM
not listed: [17] | [20]
inactive: all other assays above

COc1cccc2c1[C@@H]1CN(CCCCn3c(=O)[nH]c4c(sc5ncc(-c6ccccc6)nc54)c3=O)C[C@@H]1CO2
active: [11] 20 µM | [17] 22.4 µM
inactive: [20] | [5] | [7] | [8] | [9] | [10] | [12] | [18] | [19]

COc1ccccc1N1CCN(CCN2C(=O)CC3(CCCC3)CC2=O)CC1
not listed: [15]
inactive: all other assays above

O=C1NC(c2cccc([N+](=O)[O-])c2)=CCN1c1ccccc1O
not listed: [15]
inactive: all other assays above

CCN(CC)CCNC(=O)c1ccc(NS(C)(=O)=O)cc1
not listed: [13] | [15] | [16] | [18] | [19] | [20]
inactive: all other assays above

CC(C)N(CCC(=O)c1ccc2ccccc2c1)Cc1ccccc1
active: [13] 3.55 µM | [9] 7.52 µM | [17] 44.7 µM
28.2 µM (active) and inactive: [11]
not listed: [1] | [3] | [4] | [14] | [18] | [20]
inactive: all other assays above

COC(=O)C1=CO[C@@H](O)[C@@H]2C(CO)=CC[C@H]12
not listed: [8] | [13] | [15] | [16] | [18] | [19] | [20]
inactive: all other assays above

Nc1ncnc2n[nH]c(Nc3ccc(F)cc3)c12
not listed: [4] | [13] | [15] | [16] | [18] | [19] | [20]
inactive: all other assays above

Clc1ccc2c(c1)N=C(N1CCNCC1)c1ccccc1N2
inactive: [1] | [2] | [5] | [6] | [7] | [8] | [10] | [11] | [17] | [12]

Cn1cnc2c(NCc3ccccc3)nc(NCCO)nc21
not listed: [15] | [16]
inactive: all other assays above

C[C@]12CCC(=O)C=C1CC[C@@H]1[C@@H]2[C@@H](O)C[C@@]2(C)[C@H]1CC[C@]2(O)C(=O)COC(=O)CCC(=O)O
inactive: [20] | [13] | [15] | [16] | [11] | [18] | [19]

Cc1nn(-c2ccccc2)c(C)c1/C=N/N1CCN(Cc2ccccc2)CC1
active: [17] 39.8 µM
not listed: [11] | [13] | [14] | [15] | [16] | [18] | [19] | [20]
inactive: all other assays above
